Results from PubChem BioAssay AID743373 (National Center for Advancing Translational Sciences (NCATS), 2014).
Results filed as inconclusive are left out. Calls of active or inactive are those of the source. Calls follow the shape of the dose curve; as a rule, active = well fitted inhibition curve with a large enough effect; inconclusive = small, poorly fitted or top-dose-only effect; inactive = flat fitted curve, though single readings scatter.

Molecular target: Galactokinase (Homo sapiens) (UniProt P51570)
Sequence (P51570 whole entry, looked up): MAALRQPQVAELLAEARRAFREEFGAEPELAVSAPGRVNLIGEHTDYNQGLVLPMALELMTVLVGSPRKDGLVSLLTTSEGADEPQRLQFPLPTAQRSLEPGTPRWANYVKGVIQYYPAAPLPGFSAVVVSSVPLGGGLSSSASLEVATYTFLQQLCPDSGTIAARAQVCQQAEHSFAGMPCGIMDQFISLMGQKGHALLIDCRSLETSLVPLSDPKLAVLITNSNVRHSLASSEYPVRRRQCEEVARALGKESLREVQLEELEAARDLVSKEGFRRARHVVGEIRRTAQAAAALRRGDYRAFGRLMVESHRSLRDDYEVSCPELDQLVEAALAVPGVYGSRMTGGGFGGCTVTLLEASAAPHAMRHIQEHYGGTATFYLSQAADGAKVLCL
Assay: qHTS for Inhibitors of Human Galactokinase (GALK): Confirmation Assay for SAR round 4
Conditions: recombinant GALK, ADP-Glo luminescence, 1 h
Source text: Inherited deficiency of galactose-1-phosphate uridyltransferase (GALT) can result in a potentially lethal disorder called Classic Galactosemia (OMIM 230400). Several lines of evidence indicate that an elevated level of galactose-1-phosphate (gal-1-p), the product of galactokinase (GALK), is a major, if not sole, pathogenic mechanism in patients with classic galactosemia. Therefore, finding inhibitors of GALK is a potential novel therapy for this inherent metabolic disease and is the long term goal of this project. Active compounds observed in the qHTS GALK assay (AID: 1868) were cherry picked and re-screened for validation. GALK (provided by Kent Lai) was assayed using ATP and D-(+)-Galactose (Sigma-Aldrich cat# G0750) as substrates. Promega ADP-Glo technology was used to detect the ADP product formed after the kinase reaction. […]
Two uL/well of ATP-buffer solution (35 uM ATP, 20mM HEPES pH8.0, 5 mM MgCl2, 60 mM NaCl, 1 mM DTT, 0.01% BSA final concentration) was dispensed into 1536-well, assay plates (Greiner, solid white medium-binding plates) with Aurora Discovery BioRAPTR Flying Reagent Dispenser (FRD; Beckton-Dickenson). […] Luminescence was detected with the ViewLux plate reader (Perkin Elmer, Waltham, MA) using a 1 sec exposure time and 2x binning.

Compound | Potency
CC1=C(C(=O)Nc2nncs2)C(c2nn(C)cc2Cl)N=C(Nc2nc3ccccc3o2)N1 (configuration not stated) | 6.85 µM (active)
Cn1cc(Br)c(C2N=C(Nc3nc4ccccc4o3)NC3=C2C(=O)CCC3)n1 (configuration not stated) | 4.32 µM (active)
